Inconclusive results are not listed. Active and inactive are the calls of the source. Rule for the calls: active = hit-call score of the fitted dose curve at least 0.9, where 1 is the maximum; inconclusive = response in the unintended direction; inactive = score below 0.9.
Assays:
[1] = test system: guinea pig Histamine Receptor (H2), gene 100729734; assay: NVS_GPCR_gH2: NovaScreen (NVS) G Protein-Coupled Receptor Assay for guinea pig Histamine Receptor (H2) (AID 2283342)
Method in brief: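 Radioligand displacement on guinea pig striatal membranes, 1 h after dosing, filter-based scintillation counting; loss of signal versus DMSO. Single-point screen at 25 uM in duplicate, then concentration-response up to 50 uM.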

[2] = biological target: Estrogen receptor (Homo sapiens) (UniProt P03372); assay: OT_ER_ERaERa_1440: Odyssey Thera (OT) 24-hour HEK293T Protein-Complementation Assay for Estrogen Receptor-alpha/-alpha Homodimer (AID 2283349);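 note: hits raise fluorescence above DMSO for agonists and antagonists alike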
Estrogen receptor (Homo sapiens), sequence (P03372 whole entry, looked up, the tested form may be a part): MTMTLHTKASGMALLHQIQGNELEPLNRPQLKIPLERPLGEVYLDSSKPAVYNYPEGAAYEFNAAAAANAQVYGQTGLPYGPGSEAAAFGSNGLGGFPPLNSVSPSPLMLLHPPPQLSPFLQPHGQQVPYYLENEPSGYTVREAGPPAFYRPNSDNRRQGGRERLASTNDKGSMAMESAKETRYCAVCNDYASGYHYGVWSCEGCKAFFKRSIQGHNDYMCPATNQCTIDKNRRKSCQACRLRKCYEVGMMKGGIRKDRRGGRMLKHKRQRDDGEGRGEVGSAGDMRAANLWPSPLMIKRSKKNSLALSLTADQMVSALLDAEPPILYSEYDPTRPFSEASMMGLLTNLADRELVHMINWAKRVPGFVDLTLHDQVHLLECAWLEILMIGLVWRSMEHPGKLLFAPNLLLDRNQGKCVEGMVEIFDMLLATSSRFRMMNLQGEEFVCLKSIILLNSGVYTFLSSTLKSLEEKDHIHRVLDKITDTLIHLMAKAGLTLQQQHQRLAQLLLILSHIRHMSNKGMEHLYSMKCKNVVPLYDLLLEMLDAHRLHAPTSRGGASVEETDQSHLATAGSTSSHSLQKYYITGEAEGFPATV
Method in brief: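 Readout is the rise in mean fluorescence from reporter fragment complementation when ERα LBD (aa 310-547) units dimerize in HEK293T cells. Measured 24 h after dosing and analysed as increase over DMSO control.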

[3] = biological target: Estrogen receptor (Homo sapiens) (UniProt P03372); assay: OT_ER_ERaERa_0480: Odyssey Thera (OT) 8-hour HEK293T Protein-Complementation Assay for Estrogen Receptor-alpha/-alpha Homodimer (AID 2283351);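 note: rise in fluorescence from reassembled reporter fragments on ERα LBD homodimer in nucleus or whole cell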
Method in brief: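 Binding reporter in which dimerisation of ERα LBD (aa 310-547) fusions reconstitutes a fluorescent reporter in HEK293T cells. Compounds incubated 8 h; mean fluorescence intensity increase versus DMSO scored.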

[4] = biological target: T1, Estrogen receptor (Homo sapiens) + Estrogen receptor beta (Homo sapiens) (UniProt P03372+Q92731); assay: OT_ER_ERaERb_0480: Odyssey Thera (OT) 8-hour HEK293T Protein-Complementation Assay for Estrogen Receptor-alpha/-beta Heterodimer (AID 2283352)
T1 sequence (P03372 whole entry, looked up, the tested form may be a part): as above
T1 sequence (Q92731 whole entry, looked up, the tested form may be a part): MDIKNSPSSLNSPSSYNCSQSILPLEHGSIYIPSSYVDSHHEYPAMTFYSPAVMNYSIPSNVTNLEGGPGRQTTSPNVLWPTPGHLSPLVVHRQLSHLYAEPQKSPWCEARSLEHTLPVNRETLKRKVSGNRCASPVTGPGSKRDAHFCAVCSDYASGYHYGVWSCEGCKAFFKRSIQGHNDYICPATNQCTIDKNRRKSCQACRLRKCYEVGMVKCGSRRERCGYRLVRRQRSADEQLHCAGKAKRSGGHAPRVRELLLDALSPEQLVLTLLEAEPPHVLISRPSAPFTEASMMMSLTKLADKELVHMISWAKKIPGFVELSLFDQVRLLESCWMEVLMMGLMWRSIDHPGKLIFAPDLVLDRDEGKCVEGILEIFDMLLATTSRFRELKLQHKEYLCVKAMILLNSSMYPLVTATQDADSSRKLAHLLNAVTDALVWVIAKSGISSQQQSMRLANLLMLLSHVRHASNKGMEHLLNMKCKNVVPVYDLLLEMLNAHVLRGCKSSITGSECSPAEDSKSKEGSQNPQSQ
Method in brief: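 HEK293T protein-fragment complementation assay of ER-alpha/ER-beta LBD heterodimerisation, read 8 h after dosing. Mean nuclear/cytoplasmic fluorescence intensity measured by laser scanning cytometry; gain of signal fitted relative to DMSO.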

[5] = biological target: T1, Estrogen receptor (Homo sapiens) + Estrogen receptor beta (Homo sapiens); assay: OT_ER_ERaERb_1440: Odyssey Thera (OT) 24-hour HEK293T Protein-Complementation Assay for Estrogen Receptor-alpha/-beta Homodimer (AID 2283356);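 note: heteromer of ER alpha and ER beta binding domains; hits raise reporter fluorescence and both agonists and antagonists give an increase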
Method in brief: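 HEK293T stably expressing a PCA of ER alpha LBD (aa 310-547) and ER beta LBD (aa 263-489). After 24 h compound exposure, mean fluorescence intensity in nucleus (agonists) or nucleus and cytoplasm (antagonists) measured by laser scanning cytometry versus vehicle.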

[6] = biological target: Estrogen receptor beta (Homo sapiens) (UniProt Q92731); assay: OT_ER_ERbERb_0480: Odyssey Thera (OT) 8-hour HEK293T Protein-Complementation Assay for Estrogen Receptor-beta/-beta Homodimer (AID 2283357);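 note: active means signal gain over DMSO baseline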
Estrogen receptor beta (Homo sapiens), sequence (Q92731 whole entry, looked up, the tested form may be a part): as above
Method in brief: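 Readout: increase in mean fluorescence intensity (nucleus for agonists; nucleus plus cytoplasm for antagonists) relative to DMSO, from a reporter-fragment complementation of human ER-beta LBD homodimer in HEK293T cells dosed 8 hours.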

[7] = biological target: bovine Estrogen Receptor (ER), ESR1 (gene 407238) (UniProt P49884); assay: NVS_NR_bER: NovaScreen (NVS) Nuclear Receptor Binding Assay for bovine Estrogen Receptor (ER) (AID 2283345);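 note: actives lower the bound radioligand count which means they displace the ER ligand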
bovine Estrogen Receptor (ER), ESR1 (gene 407238), sequence (P49884 whole entry, looked up): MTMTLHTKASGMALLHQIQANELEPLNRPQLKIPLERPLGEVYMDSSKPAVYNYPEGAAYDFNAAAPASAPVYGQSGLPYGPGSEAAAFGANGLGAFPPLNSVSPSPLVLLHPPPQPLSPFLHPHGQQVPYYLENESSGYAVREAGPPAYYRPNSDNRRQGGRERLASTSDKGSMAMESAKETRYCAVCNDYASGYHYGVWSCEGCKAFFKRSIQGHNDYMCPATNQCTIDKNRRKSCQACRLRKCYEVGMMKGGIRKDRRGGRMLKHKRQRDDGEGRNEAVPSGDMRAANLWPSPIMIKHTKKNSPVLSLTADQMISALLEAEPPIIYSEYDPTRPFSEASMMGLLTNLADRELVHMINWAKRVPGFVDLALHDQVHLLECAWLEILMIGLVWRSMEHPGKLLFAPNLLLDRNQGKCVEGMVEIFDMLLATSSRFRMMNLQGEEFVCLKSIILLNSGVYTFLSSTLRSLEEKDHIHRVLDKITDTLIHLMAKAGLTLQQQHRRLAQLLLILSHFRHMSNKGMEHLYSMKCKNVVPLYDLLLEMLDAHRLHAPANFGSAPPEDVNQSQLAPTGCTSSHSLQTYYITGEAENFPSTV
Method in brief: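 Cell-free radioligand binding with bovine uterine membrane extracts, read 18 hours after dosing by scintillation counting. Loss of signal versus DMSO baseline indicates displacement. Primary screen run in duplicate at 25 uM, actives followed in concentration series.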

[8] = biological target: Estrogen receptor (Homo sapiens) (UniProt P03372); assay: NVS_NR_hER: NovaScreen (NVS) Nuclear Receptor Binding Assay for human Estrogen Receptor (ER) (AID 2283348)
Method in brief: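 Cell-free radioligand binding with protein extracted from MCF7 cells; scintillation counting 18 hours after dosing. Loss of signal versus DMSO baseline read as displacement; primary single-concentration screen at 25 uM in duplicate, actives retested in concentration series.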

[9] = biological target: Androgen Receptor/SRC-1 Co-activator, AR (gene 367) (UniProt P10275); assay: OT_AR_ARSRC1_0960: Odyssey Thera (OT) 16-hour HEK293T Protein-Complementation Assay for Androgen Receptor/SRC-1 Co-activator (AID 2283353);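 note: actives raise the signal above DMSO so potency reflects increased AR and SRC-1 complex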
Androgen Receptor/SRC-1 Co-activator, AR (gene 367), sequence (P10275 whole entry, looked up, the tested form may be a part): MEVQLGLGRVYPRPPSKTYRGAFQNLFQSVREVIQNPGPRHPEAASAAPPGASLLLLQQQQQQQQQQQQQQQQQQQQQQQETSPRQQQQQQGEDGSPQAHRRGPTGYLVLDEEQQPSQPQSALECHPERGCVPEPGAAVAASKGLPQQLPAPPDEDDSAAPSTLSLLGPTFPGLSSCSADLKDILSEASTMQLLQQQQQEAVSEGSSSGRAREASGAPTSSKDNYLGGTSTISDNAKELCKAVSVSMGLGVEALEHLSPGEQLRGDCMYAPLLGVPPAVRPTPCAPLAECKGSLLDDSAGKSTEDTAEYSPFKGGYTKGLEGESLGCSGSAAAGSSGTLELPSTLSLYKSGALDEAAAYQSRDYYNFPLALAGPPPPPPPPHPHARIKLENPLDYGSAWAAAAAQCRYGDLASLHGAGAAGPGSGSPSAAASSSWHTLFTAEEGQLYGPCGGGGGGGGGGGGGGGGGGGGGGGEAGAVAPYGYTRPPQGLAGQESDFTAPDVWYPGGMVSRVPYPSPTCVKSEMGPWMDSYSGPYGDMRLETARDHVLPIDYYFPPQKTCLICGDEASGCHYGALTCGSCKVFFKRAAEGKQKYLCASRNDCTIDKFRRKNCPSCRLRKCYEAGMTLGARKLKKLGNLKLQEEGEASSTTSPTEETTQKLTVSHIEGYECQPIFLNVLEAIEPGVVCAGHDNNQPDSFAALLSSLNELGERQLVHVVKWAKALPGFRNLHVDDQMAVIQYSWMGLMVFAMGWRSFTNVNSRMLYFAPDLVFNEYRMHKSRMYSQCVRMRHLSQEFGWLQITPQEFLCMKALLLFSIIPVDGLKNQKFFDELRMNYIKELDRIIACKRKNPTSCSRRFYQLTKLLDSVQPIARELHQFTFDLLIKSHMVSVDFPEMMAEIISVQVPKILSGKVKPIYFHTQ
Method in brief: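 Interaction of AR with SRC-1 was followed by YFP fragment complementation in HEK293T cells after 16 h of dosing. Gain of nuclear-over-cytoplasmic 488 nm fluorescence against DMSO controls defined activity.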

[10] = biological target: Androgen Receptor/SRC-1 Co-activator, AR (gene 367) (UniProt P10275); assay: OT_AR_ARSRC1_0480: Odyssey Thera (OT) 8-hour HEK293T Protein-Complementation Assay for Androgen Receptor/SRC-1 Co-activator (AID 2283354);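 note: hits raise the complementation signal above DMSO so AC50 marks enhancers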
Method in brief: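 HEK293T cells stably expressing AR and SRC-1 fused to split Venus YFP fragments via (Gly4Ser)2 linkers were read 8 h after compound dosing. Complementation was imaged at 488 and 635nm, and nuclear/cytoplasmic fluorescence ratio (488nm) was taken over ≥400 cells; gain-of-signal versus DMSO.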

[11] = biological target: chimpanzee Androgen Receptor (AR), AR (gene 747460) (UniProt O97775); assay: NVS_NR_cAR: NovaScreen (NVS) Nuclear Receptor Binding Assay for chimpanzee Androgen Receptor (AR) (AID 2283346);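 note: radioligand displacement from AR measured by scintillation counting in a cell-free assay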
chimpanzee Androgen Receptor (AR), AR (gene 747460), sequence (O97775 whole entry, looked up): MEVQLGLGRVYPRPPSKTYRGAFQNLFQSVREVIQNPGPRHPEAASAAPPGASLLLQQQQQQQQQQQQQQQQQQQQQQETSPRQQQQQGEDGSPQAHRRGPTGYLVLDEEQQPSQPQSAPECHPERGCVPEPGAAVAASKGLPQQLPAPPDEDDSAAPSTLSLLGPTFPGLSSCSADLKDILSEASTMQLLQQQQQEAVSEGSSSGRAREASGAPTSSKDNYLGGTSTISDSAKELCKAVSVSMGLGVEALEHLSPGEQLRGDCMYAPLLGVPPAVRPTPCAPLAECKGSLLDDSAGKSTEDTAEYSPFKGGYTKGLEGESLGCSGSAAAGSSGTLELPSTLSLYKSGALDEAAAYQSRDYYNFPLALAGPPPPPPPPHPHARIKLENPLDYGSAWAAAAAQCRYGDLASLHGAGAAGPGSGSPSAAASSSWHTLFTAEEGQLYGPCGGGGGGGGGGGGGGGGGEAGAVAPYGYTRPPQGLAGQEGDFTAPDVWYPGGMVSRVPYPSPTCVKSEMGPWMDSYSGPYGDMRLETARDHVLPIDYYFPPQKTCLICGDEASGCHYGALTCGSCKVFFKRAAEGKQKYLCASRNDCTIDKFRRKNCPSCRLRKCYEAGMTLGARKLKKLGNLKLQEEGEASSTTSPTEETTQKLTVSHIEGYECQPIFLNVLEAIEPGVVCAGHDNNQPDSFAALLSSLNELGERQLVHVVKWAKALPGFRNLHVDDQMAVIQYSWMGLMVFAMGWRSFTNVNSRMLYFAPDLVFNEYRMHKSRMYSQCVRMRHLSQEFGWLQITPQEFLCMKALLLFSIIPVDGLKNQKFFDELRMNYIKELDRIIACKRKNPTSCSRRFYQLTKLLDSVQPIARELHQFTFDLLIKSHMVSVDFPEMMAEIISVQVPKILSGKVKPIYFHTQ
Method in brief: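 Cell-free radioligand displacement using receptor protein extracted from Sf9/Sf21 cells; bound radioligand measured by scintillation counting 72 hours after chemical dosing. Loss of signal versus DMSO baseline indicates binding; primary screen single-concentration in duplicate at 25 uM, actives followed in concentration series.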

[12] = biological target: human Peroxisome Proliferator-activated Receptor alpha (PPARa), PPARA (gene 5465) (UniProt Q07869); assay: NVS_NR_hPPARa: NovaScreen (NVS) Nuclear Receptor Binding Assay for human Peroxisome Proliferator-activated Receptor alpha (PPARa) (AID 2283359);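 note: activity means loss of TR-FRET signal versus DMSO baseline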
human Peroxisome Proliferator-activated Receptor alpha (PPARa), PPARA (gene 5465), sequence (Q07869 whole entry, looked up): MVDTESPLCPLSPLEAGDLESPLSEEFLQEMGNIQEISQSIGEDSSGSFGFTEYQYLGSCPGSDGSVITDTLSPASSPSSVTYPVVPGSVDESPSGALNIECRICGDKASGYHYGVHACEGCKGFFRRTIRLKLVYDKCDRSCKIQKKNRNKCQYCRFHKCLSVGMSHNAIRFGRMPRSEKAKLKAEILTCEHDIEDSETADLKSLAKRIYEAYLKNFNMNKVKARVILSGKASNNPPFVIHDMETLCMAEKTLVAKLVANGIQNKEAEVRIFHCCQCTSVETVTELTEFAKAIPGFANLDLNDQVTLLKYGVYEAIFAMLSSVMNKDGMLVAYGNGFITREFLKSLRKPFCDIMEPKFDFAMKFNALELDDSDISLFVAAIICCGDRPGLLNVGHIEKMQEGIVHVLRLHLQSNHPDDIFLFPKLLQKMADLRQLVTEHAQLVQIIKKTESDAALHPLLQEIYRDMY
Method in brief: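 Cell-free binding assay with extracted human protein, read by TR-FRET 1 h after chemical dosing. Loss of signal relative to DMSO baseline indicates binding. Primary screen used duplicate single concentration (25 uM); actives followed up in concentration series.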

PGR (gene 5241) = PGR (gene 5241) (UniProt P06401); assay: NVS_NR_hPR: NovaScreen (NVS) Nuclear Receptor Binding Assay for human Progestron Receptor (PR) (AID 2283360)
PGR (gene 5241), sequence (P06401 whole entry, looked up): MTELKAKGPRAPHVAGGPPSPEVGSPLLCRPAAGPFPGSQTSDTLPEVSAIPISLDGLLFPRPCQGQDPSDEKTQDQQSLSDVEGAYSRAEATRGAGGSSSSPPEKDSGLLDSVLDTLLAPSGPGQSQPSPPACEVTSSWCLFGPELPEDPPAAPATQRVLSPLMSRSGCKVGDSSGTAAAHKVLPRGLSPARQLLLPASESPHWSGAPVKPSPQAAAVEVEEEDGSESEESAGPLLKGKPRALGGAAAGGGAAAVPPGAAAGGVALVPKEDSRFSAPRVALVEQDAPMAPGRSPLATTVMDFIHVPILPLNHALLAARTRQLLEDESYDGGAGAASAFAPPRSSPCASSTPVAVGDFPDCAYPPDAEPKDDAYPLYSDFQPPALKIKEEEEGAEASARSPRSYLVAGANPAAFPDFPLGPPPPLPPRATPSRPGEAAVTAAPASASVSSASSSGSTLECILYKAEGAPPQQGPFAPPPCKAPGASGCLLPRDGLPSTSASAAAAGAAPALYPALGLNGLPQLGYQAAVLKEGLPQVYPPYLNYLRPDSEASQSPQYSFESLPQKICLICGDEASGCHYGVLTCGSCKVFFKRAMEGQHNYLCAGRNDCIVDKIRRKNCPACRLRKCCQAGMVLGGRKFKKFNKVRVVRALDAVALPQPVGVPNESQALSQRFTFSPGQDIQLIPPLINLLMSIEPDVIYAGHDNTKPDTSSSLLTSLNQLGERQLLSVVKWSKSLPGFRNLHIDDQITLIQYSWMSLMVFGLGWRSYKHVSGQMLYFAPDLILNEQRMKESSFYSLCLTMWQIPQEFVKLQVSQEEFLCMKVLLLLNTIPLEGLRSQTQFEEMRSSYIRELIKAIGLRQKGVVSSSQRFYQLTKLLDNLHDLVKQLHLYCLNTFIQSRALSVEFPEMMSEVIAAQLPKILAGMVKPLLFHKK
Method in brief: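 Radioligand competition binding on receptor extracted from T47D cells, read by scintillation counting 18 h after dosing. Loss of signal versus DMSO; primary screen in duplicate at 25 uM, actives followed in concentration series.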

## CN(C)C(=O)NC1(c2ccccc2)CCN(CCC[C@]2(c3ccc(Cl)c(Cl)c3)CCCN(C(=O)c3ccccc3)C2)CC1
[1]
  AC50: 16.4 nM (active)
[2]
  outcome: inactive
[3]
  outcome: inactive
[4]
  outcome: inactive
[5]
  AC50: 2970 nM (active)
[6]
  outcome: inactive

## Cc1c(C)c2c(c(C)c1O)CCC(C)(COc1ccc(CC3SC(=O)NC3=O)cc1)O2 (stereo not given)
[7]
  outcome: inactive
[8]
  outcome: inactive
[2]
  outcome: inactive
[3]
  outcome: inactive
[9]
  AC50: 27400 nM (active)
[10]
  outcome: inactive
[5]
  outcome: inactive
[6]
  outcome: inactive

## O=C(NS(=O)(=O)/C=C/c1cccs1)c1ccc(F)cc1Br
[2]
  outcome: inactive
[3]
  outcome: inactive
[9]
  outcome: inactive
[5]
  outcome: inactive
[6]
  outcome: inactive

## Nc1nc(=S)c2[nH]cnc2[nH]1
[8]
  outcome: inactive
[2]
  outcome: inactive
[3]
  outcome: inactive
[4]
  outcome: inactive
[9]
  outcome: inactive
[10]
  outcome: inactive
[5]
  outcome: inactive
[6]
  outcome: inactive

## CC1(C)C(=O)NC(=O)N1CO
[2]
  outcome: inactive
[3]
  outcome: inactive
[4]
  outcome: inactive
[5]
  outcome: inactive

## S=c1[nH]c2ccccc2s1
[11]
  outcome: inactive
[6]
  outcome: inactive

## CN(C)CCCN(C)CCCN(C)C
[2]
  outcome: inactive
[3]
  outcome: inactive
[5]
  outcome: inactive
[6]
  outcome: inactive
[12]
  outcome: inactive
PGR (gene 5241)
  outcome: inactive

## CC(C)c1cccc(C(C)C)c1
[2]
  outcome: inactive
[3]
  outcome: inactive

## COC(=O)CCC(=O)OC
[2]
  outcome: inactive
[3]
  outcome: inactive
PGR (gene 5241)
  outcome: inactive

## COc1ccc(C(=O)Nc2nc3ccccc3c(NCc3ccccc3)c2C#N)cc1
[2]
  outcome: inactive
[3]
  outcome: inactive
[4]
  outcome: inactive
[5]
  outcome: inactive
[6]
  outcome: inactive
[12]
  outcome: inactive

## CCCCCCCC(=O)OC
[2]
  outcome: inactive
[3]
  outcome: inactive
[5]
  outcome: inactive
[6]
  outcome: inactive

## OCC(CO)n1cnc(-c2ccc(F)cc2)c1-c1ccnc(Oc2ccccc2)n1
[2]
  outcome: inactive
[3]
  outcome: inactive
[4]
  outcome: inactive
[5]
  outcome: inactive
[6]
  outcome: inactive

## NC(=Nc1ccccc1)Nc1ccccc1
[2]
  outcome: inactive
[3]
  outcome: inactive
[4]
  outcome: inactive
[5]
  outcome: inactive
[6]
  outcome: inactive
[12]
  outcome: inactive

From PubChem BioAssay (EPA / NIEHS)
